The panel holds about 83,000 compounds, 20% with a hit somewhere; the sample as a whole holds those more often.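 Testing used 96-well plates and a 48-hour single-concentration exposure. Example: -40 means 40% of the starting cells died.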 Values without a mark were called inactive. Calls of active or inactive are those of the source. Rule for the calls: active = growth percent below 10; inactive = the rest.

Common to all, as to test: NCI-60 one-dose screen, 48 h (100 = growth as untreated, 0 = no growth, -100 = all killed)
Common to all, as to conditions: 10 µM unless noted

The subject of experiment [1] is SR leukemia.
For experiment [2], the system named is RPMI-8226 leukemia.
The subject of experiment [3] is OVCAR-5 ovarian.
Experiment [4] concerns OVCAR-4 ovarian.
For experiment [5], the system named is SK-OV-3 ovarian.
The test system of experiment [6] is IGROV1 ovarian.
For experiment [7], the system named is OVCAR-3 ovarian.
Experiment [8] relates to HS 578T breast.
The test system of experiment [9] is NCI/ADR-RES ovarian.
Experiment [10] concerns T-47D breast.
Experiment [11] has as its system BT-549 breast.
The test system of experiment [12] is SW-620 colon.
For experiment [13], the system named is MCF7 breast.
Experiment [14] concerns HCT-116 colon.
For experiment [15], the system named is HCC-2998 colon.
In experiment [16] the test system is KM12 colon.
Experiment [17] has as its system OVCAR-8 ovarian.
For experiment [18], the system named is MDA-MB-435 melanoma.

Turning to `COC(=O)[C@H](Cc1cn(C)cn1)NC(=O)[C@H](CC(C)C)NC(=O)Nc1cc(C(F)(F)F)cc(C(F)(F)F)c1`, the growth in experiment [1] is -46.5% [100 µM] (active); in experiment [2], -53.4% [100 µM] (active); in experiment [3], -98.6% [100 µM] (active); in experiment [4] it was -97% [100 µM] (active); in [5] it was -100% [100 µM] (active); in [6], -89.2% [100 µM] (active). Further, the growth in experiment [7] was -98.8% [100 µM] (active); in [8], -17.3% [100 µM] (active); in [9], -67.3% [100 µM] (active); in [10] it was -64.9% [100 µM] (active); in [11] it was -95.6% [100 µM] (active); in [12] it was -43.6% [100 µM] (active). In addition, the growth was -86.5% [100 µM] (active) in experiment [13], -98% [100 µM] (active) in experiment [14], -90.3% [100 µM] (active) in [15] and -95.4% [100 µM] (active) in experiment [16].

Regarding `CC(=O)N1N=C(C2C(=O)N(C)C(=O)N(C)C2=O)CC1c1ccccc1C(=O)O` (centres undefined), the growth was 93% in experiment [1]; 103% in experiment [17]; 104% in [3]; 113% in [4]; 94.8% in experiment [5]; 112% in experiment [6]. Moreover, the growth is 109% in experiment [7]; 92.1% in [8]; 105% in experiment [9]; 95.4% in experiment [10]; 91.8% in experiment [11]; 102% in [18]. In addition, the growth is 107% in experiment [12], 101% in [13], 91.3% in experiment [14] and 113% in experiment [15].

As for `COc1ccc(-c2nn(C(=O)NCCN(C)C)cc2-c2ccncc2)cc1Cl`, the growth was 20.5% in experiment [1]; 20.4% in experiment [17]; 76.9% in [3]; 57.6% in experiment [4]; 9.29% (active) in experiment [5]; 54.1% in experiment [6]. Besides, the growth was 51.3% in [7]; 66.5% in experiment [8]; 14.5% in experiment [9]; 37.1% in experiment [10]; 58.6% in [11]; -25.3% (active) in experiment [18]. In addition, the growth is 30.5% in experiment [12]; 19.3% in [13]; 23.1% in experiment [14]; 76.4% in experiment [15]; 43.3% in experiment [16].

With `CN1C(=O)C(C2=NNC(c3ccccc3C(=O)O)C2)C(=O)N(C)C1=O` (centres undefined), the growth in experiment [1] was 101%; in experiment [17] it was 103%; in [3] it was 94.6%; in experiment [4], 99%; in experiment [5], 90.9%; in [6], 106%. For the same compound, the growth in experiment [7] is 110%; in [8], 93.6%; in experiment [9] it was 108%; in [10], 87.4%; in experiment [11] it was 104%; in experiment [18], 104%. For the same compound, the growth in experiment [12] was 99.7%; in experiment [13], 99.7%; in experiment [14] it was 99.4%; in experiment [15], 117%; in experiment [16], 104%.

In the case of `O=c1c2cc(Br)cc(Br)c2nc(-c2ccc(Cl)cc2)n1/N=C\c1ccccc1F`, the growth in [1] is 81%; in experiment [17], 47%; in [3] it was 64.8%; in experiment [4], -9.05% (active); in [5], 49.6%; in experiment [6], 39.1%. The growth was 56.4% in experiment [7]; 60.8% in experiment [8]; 53.7% in experiment [9]; 69.7% in [10]; 88.3% in experiment [11]; 81.2% in experiment [18]. The growth is 82.5% in experiment [12], 56.1% in experiment [13], 32.8% in [14] and 85.4% in experiment [15].

As for `CCN1C(=O)N(CC)C2C1N=C(SC)N2/N=C/C=C/c1ccccc1OC` (centres undefined), the growth was 13.3% in experiment [1]; 10.9% in [17]; 37.2% in [3]; 50.5% in experiment [4]; 18.9% in experiment [5]; 22.2% in [6]. Further, the growth in experiment [7] is -18.9% (active); in [8] it was 59.2%; in experiment [9], -0.869% (active); in experiment [10] it was 54.2%; in experiment [11], 12.8%; in [18], 2.95% (active). The growth in [12] is 22.7%; in experiment [13] it was 12.9%; in experiment [14] it was 6.51% (active); in experiment [15] it was 10.5%; in experiment [16] it was 4.92% (active).

Consider `CC(C)(C)c1cc(C[P+](c2ccccc2)(c2ccccc2)c2ccccc2)cc(C(C)(C)C)c1O`, for which the growth was -22.3% (active) in experiment [1]; -35% (active) in [2]; 20.8% in [3]; 16.2% in experiment [4]; -0.717% (active) in [5]; 12.1% in [6]. Also, the growth in experiment [7] is 13.8%; in experiment [8] it was 16.2%; in [9] it was 73.2%; in experiment [10], -4.23% (active); in experiment [11] it was -0.875% (active); in experiment [18], -38% (active). Also, the growth in experiment [12] is 10.6%; in experiment [13], 3.43% (active); in experiment [14], 5.83% (active); in experiment [15], 14.6%; in experiment [16], -38.6% (active).

Consider `N/C(=N\O)c1ncc(-c2ccc(C(F)(F)F)cc2)c(NC2CCCCCC2)n1`, for which the growth in [1] is -48.8% [100 µM] (active); in experiment [2] it was -35.7% [100 µM] (active); in experiment [3] it was -76.5% [100 µM] (active); in [4], -6.06% [100 µM] (active); in experiment [5], -17.8% [100 µM] (active); in experiment [6] it was -77.2% [100 µM] (active). The growth in [7] is -95% [100 µM] (active); in [8], -43.3% [100 µM] (active); in experiment [9], -61.8% [100 µM] (active); in experiment [10] it was -57.3% [100 µM] (active); in experiment [11] it was -93.2% [100 µM] (active); in experiment [12], -67.4% [100 µM] (active). The growth was -92.8% [100 µM] (active) in [13], -95.8% [100 µM] (active) in experiment [14], -95.6% [100 µM] (active) in experiment [15] and -90.1% [100 µM] (active) in experiment [16].

For the compound `CCCCCCCCCCCCCCCC1=NC(C)(C)CN1C(C)C`, the growth in experiment [1] is -49.7% (active); in experiment [17] it was -16.8% (active); in experiment [3] it was 56.2%; in [4] it was 24.3%; in [5] it was -6.62% (active); in experiment [6], -32.9% (active). In addition, the growth in experiment [7] was -43.2% (active); in [8] it was -31.6% (active); in experiment [9] it was -22% (active); in experiment [10] it was -11.2% (active); in experiment [11], 71.3%; in [18] it was -59.3% (active). The growth was -69.1% (active) in experiment [12]; -27.6% (active) in experiment [13]; -73.5% (active) in [14]; -89.9% (active) in experiment [15]; -73.2% (active) in [16].

Source of the values: PubChem BioAssay (NCI).
